# Experimental data published in PubChem BioAssay (NCI).
# About 83,000 compounds went through this panel and 20% of them were active in at least one assay; those are over-represented in the sample as a whole.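 Activity criterion: percent growth below 10, measured after cells in 96-well plates were exposed to a single compound concentration for 48 hours.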 Values without a mark were called inactive. The source made the active and inactive calls.
# Test system: HL-60(TB) leukemia
# Test: NCI-60 one-dose screen, 48 h (100 = growth as untreated, 0 = no growth, -100 = all killed)
# Conditions: 10 µM unless noted
row,SMILES,growth
1,COc1ccc(-c2nn(-c3ccc(NC(=O)Nc4ccc(Cl)c(C(F)(F)F)c4)cc3)cc2-c2ccncc2)cc1Cl,-11.9% (active)
2,CC(=O)Oc1ccc(Cl)cc1CN(C(C)=O)C1CCCCC1,92.8%
3,CCOC(=O)c1cnc2ccc(Br)cc2c1Nc1cccc(S(=O)(=O)NC)c1,119%
4,CC(C)CCOC(=O)c1ccccc1,101%
5,CCOC(=O)c1sc2ccc(NCc3nc[nH]c3C)cc2c1NC(=O)c1cc(OC)c(OC)c(OC)c1,5.99% (active)
6,CCCCCCCCO/N=C\c1c2c(O)c3c(O)c(C)c4c(c3c1O)C(=O)C(C)(O/C=C\C(OC)C(C)C(OC(C)=O)C(C)C(O)C(C)C(O)C(C)/C=C\C=C(\C)C(=O)N2)O4 (stereo not given),-10.2% (active)
7,Cc1ccc(Cn2cc(COc3ccc4c5ccnc(C)c5n(CCCc5ccccc5)c4c3)nn2)cc1,77.6%
8,O=C(CCCCC[P+](c1ccccc1)(c1ccccc1)c1ccccc1)NC(COC(=O)C(Cl)Cl)(COC(=O)C(Cl)Cl)COC(=O)C(Cl)Cl,95.5%
9,CC1=CC(=O)c2ccccc2C1=O,106%
10,Fc1ccccc1CSc1ncnc2nc[nH]c12,90.4%
11,O=C(Nc1ccc(F)cc1)c1c(NC(=O)C(F)(F)F)sc2c1CCCCC2,17.1%
12,COc1nc2c(c(=O)n1C)CN(c1ccccc1)C(=O)C(C)N2 (stereo not given),94%
13,O=[N+]([O-])c1cc(F)c2cccnc2c1O,72.9%
14,CCCCCCCCCCCCCCCCNCCC[C@@H](C)[C@H]1CC[C@H]2[C@@H]3[C@H](OCCCN)C[C@@H]4C[C@H](OCCCN)CC[C@]4(C)[C@H]3C[C@H](OCCCN)[C@]12C,4.5% (active)
15,Nc1nonc1-n1nncc1-c1cccnc1,134%
16,COc1cc(-c2cc(/C=C3\C(=O)Nc4ccccc43)[nH]n2)cc(OC)c1OC,-12.1% (active)
17,Cc1ncc(C#N)c(N)n1,109%
18,FC(F)(F)c1ccc2nc(-c3nc(-c4ccccc4)n4ccccc34)[nH]c2c1,108%
19,O=C(Nc1ccc(Cl)c(Cl)c1)OCn1ncc2ccc([N+](=O)[O-])cc21,96.3%
20,CN1CCCCC1CCN1c2ccccc2Sc2ccc(Br)cc21 (stereo not given),34.9%

row,SMILES,growth
1,NC(=O)N1CCOCC1,93.5%
2,CCN(CC)CCNCC(O)Cc1ccc(OC)cc1 (stereo not given),59.1%
3,CCOc1cc2c(cc1OCC)C(c1cc(OC)c(O)cc1Cl)NCC2 (stereo not given),91.7%
4,COc1ccc2c(c1)CCc1c-2n[nH]c1-c1[nH]nc2c1CCc1cc(OC)ccc1-2,23.4%
5,FC(F)(F)Oc1cccc(-c2cc(NCCCCCCNc3cc(-c4cccc(OC(F)(F)F)c4)nc4ccc(N5CCCC5)cc34)c3cc(N4CCCC4)ccc3n2)c1,21.7%
6,N/C(=N\c1nc2ccccc2s1)NC(=O)Nc1ccccc1,12.8%
7,O=C(/C=C/c1cc(CN2CCOCC2)c(O)c2ncccc12)c1cc(CN2CCOCC2)c(O)c2ncccc12,22%
8,COc1ccc(-c2ncc(-c3ccccc3)[nH]2)cc1OC,-30.2% (active)
9,CCCCCCCC/C=C\CCCCCCCCOc1cccc(CC(=O)NCC[N+](C)(C)C)c1,61.1%
10,c1cc(C2CCCCC2)ccc1OCCCCCCN1CCNCC1,-38.4% (active)
11,CN(C)c1ncnc2c1ncn2C1CCCCO1 (stereo not given),96.3%
12,CC(C)OC(=O)Nc1cc(F)ccc1F,94.7%
13,COc1cccc(C2=NN3C(C2)c2ccccc2OC3c2ccc(/C=C3\SC(=O)NC3=O)cc2)c1 (stereo not given),100%
14,CC(=O)N1N=C(c2ccc(Nc3nc(Nc4ccc(F)cc4)nc(Nc4ccc(Cl)cc4)n3)cc2)CC1c1ccc(Cl)cc1 (stereo not given),166%
15,OCc1ccc(-c2ccc(-c3ccc(CO)s3)o2)s1,21.7%
16,Cc1cc2c(-c3nc4ccccc4n3C)c(O)c(O)cc2c(O)c1-c1c(C)cc2c(-c3nc4ccccc4n3C)c(O)c(O)cc2c1O,76.7%
17,CCCc1cc(=O)n2c(C(=O)Nc3ccc(F)cc3)c(C(=O)Nc3ccc(F)cc3)sc2n1,106% [30 µM]
18,CC1(Cc2ccccc2)CC2=C(C(=O)O1)C(c1ccccc1)NC(=O)N2 (stereo not given),-25.1% (active)
19,COc1ccccc1[C@H]1c2[nH]c3ccccc3c2C[C@H]2C(=O)N(CCCCCCC(=O)NO)CC(=O)N12,1.91% (active)
20,COc1cccc(-c2nnc(N)o2)c1,74.9%
